Rows were chosen to be rich in hits. Some 19% of all compounds tested hit in one or more screens of this group.
DT40 TDP1 CPT: DT40-hTDP1 cell growth loss with CPT | 12% of 420,000 active | Potency, µM (doses to about 46.2 µM), without a hit: top-dose activity change, negative = growth inhibition, most hits filed as inhibitors | chicken DT40 Tdp1-/-;hTDP1 cells + 20 nM CPT, ATP luminescence, 48 h; also: nearly all actives have a fitted effect of over 55% in size
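Chicken DT40 Tdp1-/- cells complemented with human TDP1, 400 cells/well, exposed to compounds plus 20 nM camptothecin for at least 48 h at 37 C; viability read as ATP content by CellTiter-Glo luminescence.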
VP16 counter: Gal4-VP16 reporter inhibition counter-screen. Potency, µM (highest dose often 53.6 µM), without a hit: at the highest dose activity, negative = inhibition, usual class: inhibitors. 3.5% of 310,000 active. Drosophila S2 Gal4-VP16 UAS-luciferase, luminescence, 20 h;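 also: Gal4-VP16 expression switched on by copper sulfate through the metallothionein promoter; nearly all actives have a fitted effect of over 50% in size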
RORgamma inh: ROR gamma (mouse) transcription inhibition; P51450; Drosophila S2 Gal4-RORgamma UAS-luciferase reporter, 20 h; Potency, µM (series often up to 53.6 µM), inactives show top-dose activity change, negative = inhibition, most hits filed as inhibitors; 5.4% of 310,000 active; also: nearly all actives have a fitted effect of over 60% in size
Target sequence (P51450 whole entry, looked up, the tested form may be a part): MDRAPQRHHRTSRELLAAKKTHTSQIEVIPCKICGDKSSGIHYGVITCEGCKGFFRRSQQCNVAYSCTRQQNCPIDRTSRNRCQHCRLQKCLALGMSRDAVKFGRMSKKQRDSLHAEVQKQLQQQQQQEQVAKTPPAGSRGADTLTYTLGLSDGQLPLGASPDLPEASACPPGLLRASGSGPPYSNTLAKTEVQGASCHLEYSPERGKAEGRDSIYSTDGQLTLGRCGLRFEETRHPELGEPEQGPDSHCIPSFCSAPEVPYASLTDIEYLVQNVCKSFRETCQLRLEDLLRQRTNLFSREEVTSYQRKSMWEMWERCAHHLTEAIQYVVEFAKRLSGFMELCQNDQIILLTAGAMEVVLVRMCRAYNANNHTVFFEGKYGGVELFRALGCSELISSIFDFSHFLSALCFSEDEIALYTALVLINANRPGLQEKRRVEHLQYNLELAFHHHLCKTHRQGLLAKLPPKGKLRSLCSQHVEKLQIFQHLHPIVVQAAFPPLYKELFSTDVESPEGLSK
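Schneider cells (Drosophila), stable Gal4 DBD–ROR gamma + UAS-luc; 1 hr cmpd preincubation; Cu2+ induction 700 uM final; 20 hr ambient; luminescence.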
TDP1 block: blocks human tyrosyl-DNA phosphodiesterase 1 | Q9NUW8 | recombinant TDP1, AlphaScreen DNA substrate cleavage | Potency, µM (series often up to 130 µM), for the others: at the top dose activity change, negative = inhibition, actives largely listed as inhibitors | 0.28% of 350,000 active | AID 485290; also: nearly all actives have a fitted effect of over 40% in size
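AlphaScreen read-out: signal falls as enzyme removes the 3' tyrosine-FITC from a 5'-biotinylated DNA oligo (15 nM, 5 min, RT). Enzyme was E. coli-made recombinant Tdp1 at 1 nM, exposed to compound for 15 min beforehand; beads 10 ug/ml, 10 min.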
TDP1 cell noCPT: qHTS for Inhibitors of human tyrosyl-DNA phosphodiesterase 1 (TDP1): qHTS in cells in absence of CPT; DT40 Tdp1-/- hTDP1 cells, no CPT, ATP luminescence, 48 h; Potency, µM (top dose mostly 46.2 µM), without a hit: top-dose activity change, negative = growth inhibition, actives largely listed as inhibitors; 15% of 420,000 active; AID 686978, 2013; also: nearly all actives have a fitted effect of over 55% in size
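Seeded 400 DT40-hTDP1 cells/well (vehicle DMSO, no 20 nM CPT); pinned compounds; ≥48 hr at 37 °C; CellTiter-Glo luminescence as viability measure.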
Active calls of the source: *; ? = inconclusive; nt = no result shown; [ ] = remark or other dose. Calls follow the shape of the dose curve; as a rule, active = well fitted curve in the direction sought with a large enough effect; inconclusive = small, poorly fitted or top-dose-only effect, or another doubt; inactive = no such curve, though single readings can be large; an effect the other way counts as inactive or inconclusive. % is scaled to controls: 0 for no effect and ±100 for the full control effect; potency is read from the fitted curve at half-maximal effect.

SMILES | DT40 TDP1 CPT | VP16 counter | RORgamma inh | TDP1 block | TDP1 cell noCPT
CCc1ccc(C(=O)OCC(=O)NC2CCCC2)cc1 | 0% | -11% | 1% | nt | -22%
Cc1nn(-c2ccccc2)c(N2CCCCC2)c1/C=N/NC(=O)c1ccncc1 | 13µM* | -1% | ? | -14% | 23µM*
Cc1onc(-c2ccccc2)c1C(=O)N1CCC(C)(C(=O)O)C1 (stereo not given) | -8% | nt | nt | nt | -16%
O=C(CCS(=O)(=O)c1ccc(Cl)cc1)NC1CCCC1 | -7% | nt | nt | 0% | 10%
CCOc1ccc(NC(=O)c2ccc(NC(=O)c3cn4c5c(c(N6CCN(C)CC6)c(F)cc5c3=O)OCC4C)cc2)cc1 (stereo not given) | 5.2µM* | -7% | -17% | 6% | 4.6µM*
CC(OC(=O)c1ccccc1)C(=O)NCCC1=CCCCC1 (stereo not given) | -4% | 3% | 14% | 2% | -19%
Cn1sccc1=O | 2.9µM* | nt | nt | nt | 2.9µM*
CCCCSc1nc(-c2cccc(OC)c2)nc2c1Cc1c(CO)cnc(C)c1O2 | -21% | nt | nt | 5% | ?
COCc1ccc(CN2CCOc3c(cc(-c4cc(C)c5cccc(OC)c5n4)cc3OC)C2)o1 | -5%[9.04 µM] | nt | nt | nt | 21µM*
CCC(=O)N1CCCc2cc(S(=O)(=O)N3CCC(C(=O)NC4CCCCC4)CC3)ccc21 | -3% | nt | nt | 1% | -20%
COc1ccc(S(=O)(=O)NCCOc2cccc3cccnc23)cc1OC | 3% | -2% | -3% | 2% | 0%
Cc1cccc(C(=O)NCC(=O)N2CCN(S(=O)(=O)/C=C/c3ccccc3)CC2)c1 | 8% | nt | nt | 0%[56.1 µM] | -4%
O=c1c2c([nH]c3ccc(Br)cc13)CCCC2 | 23µM* | ? | -3% | 1% | ?
O=c1c2ccccc2nnn1-c1ccccc1 | -1% | nt | nt | nt | -21%
CN(CC(=O)O)S(=O)(=O)c1ccc2c(c1)n(C)c(=O)c(=O)n2C | 6% | -5% | -1% | 6% | -5%
O=[N+]([O-])c1cccc2nc3ccccc3c(NCCCn3ccnc3[N+](=O)[O-])c12 | 0.15µM* | nt | nt | nt | 0.18µM*
COc1ccc(C(=O)NCc2nnc(SCC(=O)NCc3ccc(F)cc3)o2)cc1 | -17% | -11% | -7% | 3% | -14%
CCC(C)NC(=O)CSc1nc2scc(-c3ccccc3)c2c(=O)[nH]1 (stereo not given) | 2% | -1% | 19% | 3% | -4%
CC(=O)Nc1ccc(SCCN2CC[C@@H](C(C)(C)C)CCC2=O)cc1 | ? | nt | nt | 1% | 13µM*
Cc1ccc(C(C)NC(=O)C2CCCC2)c(C)c1 (stereo not given) | -9% | -10% | 7% | nt | 1%
FC(F)c1nc2nc(Cl)c(Cl)nc2[nH]1 | 16µM* | nt | nt | nt | ?
O=C(O)c1cc(-n2c(/C=C\c3ccc(F)cc3)nc3ccccc3c2=O)ccc1Cl | 15µM* | nt | nt | 0% | 21µM*
COc1ccc(CN(Cc2ccco2)C(=O)COc2ccc(Cl)cc2C)cc1 | ? | nt | nt | 0% | 21µM*
CC12CCC(=O)C=C1C(O)CC1C2CCC2(C)C1CCC2(O)C(=O)CO (stereo not given) | ? | nt | nt | nt | -18%
O=C(O)CC1(CC(=O)NCc2cccc(Cl)c2)CCCCC1 | -8% | -9% | 13% | nt | 21%
CC1CC(C)CN(C(=O)c2ccc3c(c2NCCO)C(=O)c2ccccc2C3=O)C1 (stereo not given) | 29µM* | ? | -30% | 11% | 23µM*
COC(=O)c1ccc(C(=O)OC)c(NC(=O)COC(=O)C2CCCCC2)c1 | ? | -1% | ? | 0% | -2%
c1ccc(CCNc2ccnc3cc4ccccc4cc23)cc1 | 5.8µM* | ? | ? | 11% | 7.3µM*
Cc1cc(C)c2c(=O)n(CC(=O)Nc3cccc(F)c3)sc2n1 | 2.3µM* | ? | ? | nt | 2.3µM*

Screening results (PubChem BioAssay)
